# Results reported in paper PMC12864922, “TDP-43 directly inhibits mRNA accumulation in neurites through modulation of mRNA stability”.
# The full ranking holds about 9,900 sequences; the median of “r (bound/input frequency ratio)” is about 0.7, and the highest 2% start at about 6.5. Many of the other results were omitted from the sample, so the highest values are more common in it than they were.
# B1: ENSMUSG00000061578.598|Ksr2 (ssRNA)
# RNA: GGGAGUUCUACAGUCCGACGAUCGCUUCGAUAUCCGCAUGCUAUAAAAUAUGAUUCAGGCAAAUUCAAUGCAACUCAAAAUUUCCACCAAUCCCAUAUUGUCCCUAGCAAUGACAAAAUUAUUUGCAAGACAGACCCUGUGACCUGUAGAGGCAAAAUAUAUGGUGGCUUGCCUGGCUGGCCUGUGAUAUAGUGGACUGUCUUAGUGAUCGGACUUCAGGGAGCAACCUAUAGGAAAUGCAAAGGCUUAGAGGGGACGGACAGCUCCCUGACCCUGGAUGGCCAGGAAUGGUGCUAGCUAGGGCUCUUGCGGUCGCACUAGUGUGGAAUUCUCGGGUGUCAAGG
# B2: ENSMUSG00000031028.646|Tub (ssRNA)
# RNA: GGGAGUUCUACAGUCCGACGAUCGCUUCGAUAUCCGCAUGCUACCCCACUGAGGUCCAGGUAGAGCAGAUGAGGCUGAAAUGUAGAGUGUUCUAUAGAGCAUCUCAGUAGCAUAGAAGGAGAAGCCCAGCUCCAACCUCCUGGACCCCAUACUGGUGACCAGCUUGGUGAGGACAGGCAAAAUUUCUCUAGCUGAGAGCACACUUAGCCAGUUUUCACGCCUAGAACAUAUAUGUCGAUUUGCACAUGAUUGUCUUUUCCUAUUUUGGAGUGGUCAGACAUUUUAUUUUUGUUCAAAAUUAUCCUCUUGCGGUCGCACUAGUGUGGAAUUCUCGGGUGUCAAGG
# B3: ENSMUSG00000031028.671|Tub (ssRNA)
# RNA: GGGAGUUCUACAGUCCGACGAUCGCUUCGAUAUCCGCAUGCUAGAGAGCACACUUAGCCAGUUUUCACGCCUAGAACAUAUAUGUCGAUUUGCACAUGAUUGUCUUUUCCUAUUUUGGAGUGGUCAGACAUUUUAUUUUUGUUCAAAAUUAUCUGGAGUUUUAGACAAACUUGCAAAACUGUGCUUUUAUUAAGUGACUUUUUGAAUAAACUUUUUGGUAUUCUGAAGCAAAUGUAUUUAUUUAUUGGUAUGUGCAAUGACAAACUUGGUAUUUUCCCAUAAUGACAUUAUGUAUGUUGUAGACUCUUGCGGUCGCACUAGUGUGGAAUUCUCGGGUGUCAAGG
# B4: ENSMUSG00000029636.275|Wasf3|21:26 (ssRNA)
# RNA: GGGAGUUCUACAGUCCGACGAUCGCUUCGAUAUCCGCAUGCUAUCCCUACGCCCUGCUUUGGCCACACACUGAGUGCUCUGUGCUGCGCCAUGGCCAUCCUGGAGCCUGCGCACACGUGGCCGCUGCUGUGACUCGCUGUCCUUGGUAAUUGGUGAGAGGCUUUUUCUUUCUUUCUCAGUUCUGCUUUUCCACACUGAGACCCACCAUGUUGACAUCAUCCUCGCGACGUUGACAUUUGAGCCUUUUGUUCUGUCUCCCAUGUGCCCUGUAGAACCCAGCACUCAUGUUUGGCAAAACUUUUUCUCUUGCGGUCGCACUAGUGUGGAAUUCUCGGGUGUCAAGG
# B5: ENSMUSG00000061578.898|Ksr2 (ssRNA)
# RNA: GGGAGUUCUACAGUCCGACGAUCGCUUCGAUAUCCGCAUGCUAGACACUACCCAAACCCUAGCACUCUCCCAGUGACUCUCCUAUGAGUACAUAUGCCAUCCUGCUUCCUUUGUGGCAAAACCCUGGGUCACCCAGAGACAGAUUUCCCAGAAUCCCUGGGCCACUUCUCAAUUCUACCCAUGACAGACAUGUCCCAUCCAUGAGCCCAGAUAGUCAAAGACUUCAGCACAAGGGUGUUUAGAGUAGGCAGUGUGGAAGUAUCAAUAAGGUUAUUGAGAUGAGGAUUUAGAAAGAUCCAUGUACUCUUGCGGUCGCACUAGUGUGGAAUUCUCGGGUGUCAAGG
# B6: ENSMUSG00000042529.46|Kcnj12|142:149 (ssRNA)
# RNA: GGGAGUUCUACAGUCCGACGAUCGCUUCGAUAUCCGCAUGCUAGGCCAAAAUGACUGGCUCACGGCCUCGGAGGCUGAUGUAUACCCAUGGGCAAGGAGGUGACUUCUUGGGGUAGGGUUGCUCAGGAGUUAGGGACUCUGCUGGAGGCCUUAGGUGCAGGUCCCAGCCCCGGUGGGAGGAGGCACACAUACUACACUUCAUUGGUUUUUAACUUGGGCAAGACUGUUUACAAACAAAAACAAACAAACAAACAAUCAAAAAAAAAACCCACCCCACAAAACACAAGAAAACAUUAACAGGUGCUCUUGCGGUCGCACUAGUGUGGAAUUCUCGGGUGUCAAGG
# B7: ENSMUSG00000031028.261|Tub (ssRNA)
# RNA: GGGAGUUCUACAGUCCGACGAUCGCUUCGAUAUCCGCAUGCUACCAGAGGGAAGCAAAGAGCAUUUAGACAUUGCUUUUUGCUUUGAAAUAGAUAUGUUUGGAAACGCUAAGUAGAAGUUUAAAAAGUAGAGUCAUGUAGAGUCAUGCUUUGAAUAUGUGGGUCAUGCUUUAGAUAUGAAGAGGCUAUGCAGGUAAGGAGGCUGGAUUGAUGUAAAUGGAAGUAGUACUUUAAGAAAGCUCUAGAUUUCCCAGGUUGGACACUCGACGAAAGGCACACCUGCUGCAGCAGGUUCUGACACACCCUCUUGCGGUCGCACUAGUGUGGAAUUCUCGGGUGUCAAGG
# B8: ENSMUSG00000043670.150|Diras1|4:8;157:162;227:231 (ssRNA)
# RNA: GGGAGUUCUACAGUCCGACGAUCGCUUCGAUAUCCGCAUGCUAGGACACACGAGUGGCUGCCUGGACACUGCCCACCUGGACACCAGCCUUCUGCUGAGAUAGAGACCUUGGCACAGUGGCACCUCGACAGCCACCCCGACUGGGGGUUUGGGGUGCUGAGGGUGGGGUGCCCAGCUGAGAGUCUAUCAGCAAAGUCCCACACACCGGUGAUAGGACUAGUGGCUGCUGCCCUAGGGCUCUGACAGAAUCUGAGCCUCUUUGCUGGUCAACACAACUCUGGAGACUGUCCCCCAUGUCUGCCCCUCUUGCGGUCGCACUAGUGUGGAAUUCUCGGGUGUCAAGG
# Target: TDP-43 (Homo sapiens, UniProt Q13148 1-414)
# Sequence (Q13148 whole entry): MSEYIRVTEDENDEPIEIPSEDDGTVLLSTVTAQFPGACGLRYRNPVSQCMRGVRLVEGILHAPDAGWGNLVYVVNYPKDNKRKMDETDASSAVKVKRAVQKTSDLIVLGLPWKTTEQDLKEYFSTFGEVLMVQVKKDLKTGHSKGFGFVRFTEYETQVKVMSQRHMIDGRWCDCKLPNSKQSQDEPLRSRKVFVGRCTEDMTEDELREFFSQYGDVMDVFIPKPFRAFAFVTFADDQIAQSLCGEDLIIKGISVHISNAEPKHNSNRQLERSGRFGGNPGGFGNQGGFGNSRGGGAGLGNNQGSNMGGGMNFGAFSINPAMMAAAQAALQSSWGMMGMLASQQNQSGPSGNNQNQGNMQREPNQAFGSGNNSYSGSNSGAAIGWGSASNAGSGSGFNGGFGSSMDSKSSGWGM
# Assay: RNA Bind-n-Seq with designed 260-mer pool; 25 mM Tris-HCl, 150 mM KCl, 3 mM MgCl2, BSA (printed 500 mg/mL), 20 units/mL SUPERase IN; pH not stated; 500 nM RNA pool, 1 h, 4 C; TDP-43 5, 50, 500 nM; high values mean tight binding
# Conditions: protein: recombinant; tags: SBP (GST cleaved off with PreScission; pGEX-GST-SBP)
# How it was run: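 Recombinant SBP-tagged TDP-43 at 5, 50 or 500 nM was captured on streptavidin beads, then incubated 1 h at 4 °C with 500 nM of an in vitro-transcribed 260-nt 3′ UTR oligo pool in 25 mM Tris-HCl, 150 mM KCl, 3 mM MgCl2, BSA and SUPERase IN. Bound RNA was washed, eluted with biotin, reverse transcribed, PCR-amplified and sequenced. Binding is R, each oligo's mapped-read-normalized abundance in the bound sample divided by its abundance in input. Duplicates used two independent protein batches.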
row,Binder,binding signal
1,B1,0.515 R (bound/input frequency ratio)
2,B2,0.442 R (bound/input frequency ratio)
3,B3,0.247 R (bound/input frequency ratio)
4,B4,1.01 R (bound/input frequency ratio)
5,B5,0.362 R (bound/input frequency ratio)
6,B6,0.514 R (bound/input frequency ratio)
7,B7,2.37 R (bound/input frequency ratio)
8,B8,1 R (bound/input frequency ratio)
